From PubChem BioAssay (NCI) come the findings set out here.

Test [1] is described as follows: NCI Yeast Anticancer Drug Screen. Data for the rad50 strain (AID 155).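 Also: 0% = growth of vehicle-only cultures of the same strain.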 Particulars: S. cerevisiae rad50 strain growth inhibition; at 50.0 µM; active compounds read high. Summed up: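 Compounds were tested on a yeast strain with an engineered DNA damage repair alteration; the reported value is growth inhibition normalised to vehicle treatment.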
Test [2] can be described thus: NCI Yeast Anticancer Drug Screen. Data for the mec2-1 strain (AID 157). The following applies: S. cerevisiae mec2-1 strain, at 50.0 µM, active compounds read high. The procedure, abridged:
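Cells of the genetically defined mec2-1 yeast strain are incubated with test compound. Inhibition of growth is calculated against vehicle-treated controls.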

The nature of test [3]: NCI Yeast Anticancer Drug Screen. Data for the sgs1 mgt1 strain (AID 161).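 Also: 0% = growth of cultures given vehicle only.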 The following applies: S. cerevisiae sgs1 mgt1 strain, at 50.0 µM, active compounds read high. Summed up: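 Mutant yeast exposed to compound; growth scored against vehicle-only wells.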
Test [4] is described as follows: NCI Yeast Anticancer Drug Screen. Data for the cln2 rad14 strain (AID 165).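 Also: 0% = growth equal to vehicle treated cultures.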 The following applies: S. cerevisiae cln2 rad14 strain, at 50.0 µM, active compounds read high. Summed up:
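The screen exposed genetically defined yeast (cln2 rad14) to test compounds and scored growth inhibition relative to vehicle-treated controls.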

Test [5] in a line: NCI Yeast Anticancer Drug Screen. Data for the bub3 strain (AID 167). The following applies: S. cerevisiae bub3 mutant strain, at 50.0 µM, active compounds read high. Summed up: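 Growth of a checkpoint-deficient yeast mutant is measured after compound exposure. Values represent inhibition relative to vehicle.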
The nature of test [6]: NCI Yeast Anticancer Drug Screen. Data for the mlh1 rad18 strain (AID 175). Particulars: S. cerevisiae mlh1 rad18 strain growth inhibition; at 50.0 µM; active compounds read high. The procedure, abridged:
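Compound-treated yeast growth, normalised to vehicle controls. Strain bears defined DNA repair mutations.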

Each structure is given as a SMILES string. Compounds without any hit were thinned out: in the full panel of roughly 79,000, 15% have a hit. Values without a mark were called inactive. Activity calls are given as the source filed them. Rule as the data show it: active = growth inhibition above about 70%; inactive = the rest.

Consider `CC(=O)On1c(-c2ccccc2-c2nc3ccccc3n2OC(C)=O)nc2ccccc21`, for which the growth inhibition in test [1] was 10%; in test [2], 14.4%; in test [3] it was 13.4%; in test [4] it was 8.9%; in test [5], -5.05%; in test [6], 2.75%.

With `O=C(N/N=C/c1ccc(O)cc1)c1ccccc1NC(=O)C1CC1`, the growth inhibition in test [1] was 3.25%; in test [2], 23.7%; in test [3] it was 18.9%; in test [4], 2.55%; in test [5], -0.85%; in test [6], -21.1%.

`CCCCC(Sc1cc(Cl)c(C)cc1S(=O)(=O)Nc1n[nH]c(N)n1)C(=O)OC` (stereo not given): the growth inhibition was -4.85% in test [1]; -12.3% in test [2]; 50% in test [3]; 7% in test [4]; -18.8% in test [5]; 5.75% in test [6].

`CC1COC2(CCCCC2)O1` (stereo not given): the growth inhibition was -25.2% in test [1]; -3.45% in test [2]; -44.1% in test [3]; -37% in test [4]; -14.8% in test [5]; -26.1% in test [6].

On to `Nc1nc(SCCCc2ccccc2)c2[nH]cnc2n1`, for which the growth inhibition in test [1] was 7.95%; in test [2], -2.9%; in test [3], -3.4%; in test [4], 25.1%; in test [5], 31.6%; in test [6], -6.55%.

As for `CC(=O)NNC(=S)N/C=C(\C#N)C(=O)c1ccc2ccccc2c1`, the growth inhibition is -59.4% in test [1]; -22.2% in test [2]; -12.7% in test [3]; -1.1% in test [4]; -25.5% in test [5]; -53% in test [6].

For `O=C(O)c1ccc(B(O)O)cc1[N+](=O)[O-]`, the growth inhibition in test [1] was 11.8%; in test [2], 4.75%; in test [3] it was 7.35%; in test [4], 8.7%; in test [5], 34.9%; in test [6], 5.15%.

Regarding `COc1ccc(/C=C2\SC(c3ccc(OC)cc3)N(NC(=O)Cc3ccccc3)C2=O)cc1` (stereo not given), the growth inhibition in test [1] was -14.2%; in test [2] it was -34.8%; in test [3], -6.9%; in test [4], -63.2%; in test [5], 1.1%; in test [6], 1.15%.

With `COc1ccc(C)cc1NC(=O)/C=C/c1ccccc1`, the growth inhibition was 1.6% in test [1]; -6.6% in test [2]; -6.5% in test [3]; 16.2% in test [4]; 30.8% in test [5]; -7.65% in test [6].

Consider `N#CC(NNC(=O)c1ccccc1O)c1cccc(O)c1` (stereo not given), for which the growth inhibition in test [1] is 10.8%; in test [2] it was -0.25%; in test [3], 10.6%; in test [4] it was -6.7%; in test [5], 25.7%; in test [6], -25%.

With `Cc1ccc(-c2nnc(-c3cccc4ccccc34)o2)cc1`, the growth inhibition in test [1] was 1.85%; in test [2], -31.9%; in test [3] it was 0.75%; in test [4], 4.1%; in test [5], -44.1%; in test [6] it was -8.05%.

With `CCCC[Si]CCCC`, the growth inhibition was 14.8% in test [1]; 10% in test [2]; 1.1% in test [3]; 14.6% in test [4]; 4.5% in test [5]; 11.2% in test [6].

`Cc1cc(=O)[nH]n1-c1ccc([N+](=O)[O-])cc1`: the growth inhibition in test [1] was 6.15%; in test [2], -2.4%; in test [3], 5.3%; in test [4], -9.8%; in test [5] it was -1.7%; in test [6] it was 14.8%.

Turning to `CCOC(=O)C(Cc1cc(N)c(O)c(N)c1)NC(C)=O` (stereo not given), the growth inhibition in test [1] is 1.95%; in test [2], -4.95%; in test [3], -1.5%; in test [4], 6.8%; in test [5], -1.45%; in test [6], -0.85%.

As to `COC1OC(C(COC(=O)c2ccccc2)OC(=O)c2ccccc2)C(OC(=O)c2ccccc2)C1OS(C)(=O)=O` (stereo not given), the growth inhibition in test [1] was 5.35%; in test [2], -2.55%; in test [3], 28.8%; in test [4] it was 28.4%; in test [5], -0.1%; in test [6], 11.6%.

In the case of `O=[N+]([O-])c1ccc(OCc2ccc(CBr)cc2)c(Cl)c1`, the growth inhibition in test [1] was 4.1%; in test [2], 29.6%; in test [3] it was 15.4%; in test [4] it was -13.7%; in test [5] it was 16%; in test [6], 22.5%.

As for `CNCCCCCNC`, the growth inhibition in test [1] is -7%; in test [2] it was -10.6%; in test [3], -1.05%; in test [4], -5.45%; in test [5], -0.2%; in test [6], 19.2%.

Turning to `O=C(CBr)c1cc2ncccc2c2ccccc12`, the growth inhibition was 46.6% in test [1]; 51% in test [2]; 62.2% in test [3]; 98.6% (active) in test [4]; 99% (active) in test [5]; 68.9% in test [6].

For the compound `Nc1cccc(CNC(=O)COc2ccc(Cl)c(Cl)c2)c1`, the growth inhibition in test [1] was 84.7% (active); in test [2], 68.9%; in test [3], 89.7% (active); in test [4], 77.2% (active); in test [5], 79.8% (active); in test [6] it was 82.8% (active).

Take `C(CN1CCC2CCC(C2)C1)=C(c1ccccc1)c1ccccc1` (stereo not given): the growth inhibition was 3.75% in test [1]; -1.3% in test [2]; 15.3% in test [3]; -17.9% in test [4]; 26.1% in test [5]; 4.35% in test [6].
